The list is not random: actives were taken first. Their share in the collection is about 19%.
TDP1 cell noCPT – qHTS for Inhibitors of human tyrosyl-DNA phosphodiesterase 1 (TDP1): qHTS in cells in absence of CPT; AID 686978, 2013; DT40 Tdp1-/- hTDP1 cells, no CPT, ATP luminescence, 48 h; Potency, µM (series often up to 46.2 µM), for the others: at the highest dose activity change, negative = growth inhibition, hits mostly inhibitors; 420,000 compounds, 15% hits; further: potency means the concentration at half of the fitted maximal effect; nearly all actives have a fitted effect of over 55% in size
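Seeded 400 DT40-hTDP1 cells/well (vehicle DMSO, no 20 nM CPT); pinned compounds; ≥48 hr at 37 °C; CellTiter-Glo luminescence as viability measure.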
DT40 TDP1 CPT – DT40-hTDP1 cell growth loss with CPT; chicken DT40 Tdp1-/-;hTDP1 cells + 20 nM CPT, ATP luminescence, 48 h; 420,000 compounds, 12% hits; Potency, µM (highest dose often 46.2 µM), for inactives: top-dose activity change, negative = growth inhibition, hits mostly inhibitors; further: potency means the concentration at half of the fitted maximal effect; nearly all actives have a fitted effect of over 55% in size
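Chicken DT40 Tdp1-/- cells complemented with human TDP1, 400 cells/well, exposed to compounds plus 20 nM camptothecin for at least 48 h at 37 C; viability read as ATP content by CellTiter-Glo luminescence.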
HT1080 IDH1KD tx – toxicity to HT-1080 IDH1 knockdown cells (counter line). HT-1080 IDH1 knockdown viability, ATP luminescence, 48 h. Potency, µM (titrated, usually from 46.1 µM), inactives show top-dose activity, negative = toxicity, most hits filed as cytotoxic. 360,000 compounds, 2% hits;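 further: potency means the concentration at half of the fitted maximal effect; 0% = DMSO wells and -100% = cell-free medium wells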
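Viability of IDH1-knockdown HT-1080 fibrosarcoma cells was assessed by CellTiter-Glo after 48 h at 37 °C with titrated compound; concentration-effect curves were classified by fit quality and response size.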
HT1080-NT tox – kills 2HG-producing HT-1080-NT fibrosarcoma cells; HT-1080-NT fibrosarcoma viability, CellTiter-Glo ATP luminescence, 48 h; Potency, µM (highest dose often 46.1 µM), for inactives: at the top dose activity, negative = less viability, actives largely listed as cytotoxic; 360,000 compounds, 1.6% hits;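 further: NT is the 2HG producing partner of a matched IDH1 knockdown line; potency means the concentration at half of the fitted maximal effect; 0% = DMSO-treated cells and -100% = media-only wells without cells; nearly all actives have a fitted effect of over 55% in size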
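Viability of the 2HG-overproducing fibrosarcoma line after 48 hours of compound exposure at 37 degrees C was determined by luminescence with CellTiter-Glo, and concentration-effect curves were then fitted and categorized.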
IL-1B inflam inh – inhibitors of inflammasome signaling (IL-1 beta secretion); THP-1 LPS/ATP IL-1B secretion, AlphaLISA, 16 h; hits give low values; activity change, % at 57.5 µM; 360,000 compounds, 4.7% hits; in the data active means activity change below about -50%; inconclusive means mostly about -30% to -49%
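THP-1 cells pretreated 1 hr with compounds (up to 57.5 uM final), then stimulated with LPS (250 ng/mL final) plus ATP (1.25 mM final); secreted IL-1B measured by AlphaLISA after 16 hr, decreased signal indicating inhibition.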
The depositor's hits bear a star; ? = inconclusive; nt = not tested or not shown; [ ] = dose if it differs, or a comment. Unless noted, the call rests on the fitted dose curve; in most records, active means well fitted curve in the direction sought with a large enough effect; inconclusive means small, poorly fitted or top-dose-only effect, or another doubt; inactive means no such curve, though single readings can be large; an effect the other way counts as inactive or inconclusive. Unless noted, on the % scale 0 is the no-effect control and ±100 the full control effect.

SMILES | TDP1 cell noCPT | DT40 TDP1 CPT | HT1080 IDH1KD tx | HT1080-NT tox | IL-1B inflam inh
Cc1cc(C(=O)N2CCCC(N3CCN(c4cccc(C(F)(F)F)c4)CC3)C2)no1 (stereo not drawn) | 16µM* | ? | 10% | 8% | -8
Cc1ccc(NC(=O)c2c(C(F)(F)F)nn(C)c2Cl)cc1C | -7% | 8% | 12% | -1% | 4
Cc1nc(C)c(-c2csc(Nc3ccc(S(N)(=O)=O)cc3)n2)s1 | ? | ? | -7% | -18% | -59*
CCn1c(SCC(=O)N2CCCc3ccccc32)nc2c(c1=O)SC(C)C2 (stereo not drawn) | ? | 16µM* | -1% | 5% | 14
CCOC(=O)c1c(C)n(C)c2cc(Br)c(OC)cc12 | -3% | -5% | 6% | 6% | 14
O=C(CCSc1ccc(Cl)c(Cl)c1)NC12CC3CC(CC(C3)C1)C2 | ? | 16µM* | -18% | -23% | -4
COc1ccc(C(C(=O)c2ccccc2)c2ccccc2)cc1 (stereo not drawn) | ? | -19% | -2% | -25% | -6
O=c1[nH]c(CCl)nc2cc(-c3ccc(F)cc3)sc12 | 4.1µM* | 5.2µM* | 7.3µM* | 15µM* | -102*
Cc1ccc(-c2nn3c(C)nnc3c3ccccc23)cc1S(=O)(=O)NC(C)c1ccccc1 (stereo not drawn) | 18µM* | ? | ? | ? | -3
COc1cc(-c2cc(C)c3cccc(OC)c3n2)cc2c1OCCN(C(=O)CC1NC(=O)c3ccccc31)C2 (stereo not drawn) | -14% | -14%[9.04 µM] | nt | nt | nt
Cc1ccc(NC(=O)CCn2nnc3ccccc32)cc1 | -20% | -4% | 21% | ? | ?
CCCCCCCCOC(=O)CCn1[nH]c(=O)c2ccccc2c1=O | -10% | -18% | 4% | 6% | -6
Cc1ccc2c(c1)c1c3n2CCN(C(=O)C2CC2)C3CCC1 (stereo not drawn) | ? | ? | 8% | -2% | -11
Cc1cc2cc(CNC(=S)NC3CCCCC3)ccc2n1C | ? | ? | -11% | 2% | -5
CCOC(=O)Cc1csc(NC(=O)Nc2ccc(Cl)cc2)n1 | 16µM* | 21µM* | ? | ? | -12
CC(=O)NCCc1nc2ccccc2n1CCOc1ccccc1 | 2% | -1% | -1% | 0% | -2
COc1ccc(-c2csc(NC(=O)C3CCN(c4ncnc5sc(C)c(C)c45)CC3)n2)cc1OC | 2.6µM* | 2.9µM* | ? | 5.8µM* | 64
CCOC(=O)N1CCN(c2ncnc3c2[nH]c2ccc(OC)cc23)CC1 | 23µM* | ? | -20% | -8% | 0
O=S1(=O)N[C@@H](Cc2ccccc2)COc2ccc(Cl)cc21 | ? | ? | 9% | 8% | 21
N#CC(C#N)=C1C=CC=CN1/C(=C\c1ccccc1)C(=O)c1cccs1 | 3.7µM* | 1µM* | -14% | -1% | -18
COc1ccc(C(CC(=O)c2ccccc2)C2CCCCC2=O)cc1 (stereo not drawn) | -29% | 16µM* | -7% | 6% | -3
C=CCOc1ccc(C2C(C#N)=C(N)N(Nc3ccccc3)C3=C2C(=O)CCC3)cc1OC (stereo not drawn) | 16µM* | ? | ? | ? | 14
Cc1noc(C)c1S(=O)(=O)N1CCCC(C(=O)NCc2ccccc2Cl)C1 (stereo not drawn) | 1% | -13% | 0% | -8% | 11
Cc1cccc(-c2noc(CN(C(=O)c3ccc(C)c(C)c3)C(C)C)n2)c1 | 3.7µM* | 5.2µM* | nt | nt | nt
Nc1c(C(=O)NCc2ccco2)nnn1Cc1ccccc1 | -12% | 1% | -7% | -6% | -13
SMILES | TDP1 cell noCPT | DT40 TDP1 CPT | HT1080 IDH1KD tx | HT1080-NT tox | IL-1B inflam inh
O=C(Nc1ccccc1N1CCOCC1)c1cccc2c(Br)cccc12 | 18µM* | ? | -11% | -7% | -3
O=C(Nc1nnc(C2CC2)s1)c1cncc(Br)c1 | -27% | -1% | 7% | 1% | -16
CCCCOc1ccc(C2=CSC3=NCCN23)cc1[N+](=O)[O-] | 29µM* | ? | -9% | -1% | -25
CCC1OC(=O)C(C)[C@@H](O[C@H]2C[C@@](C)(OC)C(O)C(C)O2)C(C)[C@@H](O[C@@H]2OC(C)CC(N(C)C)C2O)[C@@](C)(O)CC(C)C2NC(COCCOC)O[C@H](C2C)[C@@]1(C)O (stereo partly drawn) | 0% | 0% | nt | nt | nt
c1ccc(CCC2Cc3ccccc3N2)cc1 (stereo not drawn) | -2% | ? | 14% | 7% | -4
O=C1CN(C(=O)COc2ccc(Cl)c(Cl)c2)c2ccccc2N1 | -20% | -10% | -4% | 1% | -3
N[C@@H](C(=O)O)c1cc(O)ccc1Cl | 1.2µM* | 2.4µM* | nt | nt | nt
O=[N+]([O-])c1ccc(CSc2ccc(S(=O)(=O)N3CCCC3)cn2)cc1 | 23µM* | ? | -11% | -16% | 0
CN(C)CCN1C(=O)NC(C)(c2ccc([N+](=O)[O-])cc2)C1=O (stereo not drawn) | -9% | 0% | 6% | 29% | 17
COc1ccc(CC(=O)Nc2ccc3nc(N4CCCCC4)cc(C)c3c2)cc1 | ? | 23µM* | nt | nt | nt
CCOC(=O)C1(CCCc2ccccc2)CCN(CCCn2cccn2)CC1 | ? | -28% | 0% | -1% | 23
Cc1ccc(-n2nnnc2SCC(=O)NC2CCCc3ccccc32)cc1 (stereo not drawn) | 18µM* | ? | 3% | 15% | 1
COc1ccc(-c2cc(C(=O)N/N=C(\C)c3ccco3)c3ccccc3n2)c(OC)c1 | ? | ? | ? | -21% | -16
Cc1ccc(-n2nnnc2SCC(=O)NCC2(N3CCCCC3)CCCCC2)c(C)c1 | -10% | -23% | -15% | -24% | -57*
CC(=O)c1ccc(NC(=S)NCCc2ccc(S(N)(=O)=O)cc2)cc1 | ? | -26% | -8% | -8% | -25
Fc1ccc(NC(=S)N2CCc3ccccc3C2)c(F)c1 | -18% | -12% | -13% | 6% | 47
CC(C)(C)OC(=O)NCc1ccc(CNC(=O)c2nc[nH]c2C(=O)N2CCN(c3ccccc3)CC2)cc1 | 26µM* | ? | -5% | -1% | 18
COc1cc([N+](=O)[O-])cc2sc(NC(=O)C3CC3)nc12 | 1% | 14% | -14% | -10% | -29
Cc1cccc(-n2nnnc2SCC(=O)NCC2(N3CCOCC3)CCCCC2)c1C | 21µM* | 18µM* | -3% | 2% | -14
CC(C)(C)OC(=O)C[C@H]1C/C=C\C[C@@H](CC(=O)N[C@@H](CO)Cc2ccccc2)C(=O)NC[C@@H](c2ccccc2)OC1=O | -28% | -9% | 0% | 3% | 20
CC(=O)Nc1ccc(S(=O)(=O)N[C@@H](C)C(=O)N2CCN(C/C=C/c3ccccc3)CC2)cc1 | ? | -13% | -2% | -3% | 14
COc1ccc(NC(=O)N2CCC(n3c(C)nc4cccnc43)CC2)cc1OC | 25% | -8% | nt | nt | nt
C=Cc1ccc(Cn2c(C(=O)O)c(CNCc3ccccc3)c3ccc(C)cc32)cc1 | 4.6µM* | 7.3µM* | nt | nt | nt

High-throughput results: PubChem BioAssay, National Center for Advancing Translational Sciences (NCATS)
